The results in this text go back to PubChem BioAssay (NCATS).

Where “and” joins values, the source holds several entries; their conditions need not be identical. Identical values can stand only once. Calls of active or inactive are those of the source. Unless noted, calls follow the shape of the dose curve; as a rule, active = well fitted inhibition curve with a large enough effect; inconclusive = small, poorly fitted or top-dose-only effect; inactive = flat fitted curve, though single readings scatter.

For test [1], the target named is Ubiquitin carboxyl-terminal hydrolase 1 (Homo sapiens) (UniProt O94782). As to the kind of experiment: Inhibitors of USP1/UAF1: Pilot qHTS (AID 504865). Also: nearly all actives have a fitted effect of over 35% in size. Also: potency is read from the fitted curve at half-maximal effect. The gist of the method: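 1nM USP1/UAF1 + cpd, 15 min RT; start w/ Ub-Rho 150nM final; kinetic FL 480/540 nm, 6 reads q60 s. Buffer 50mM HEPES pH 7.8, 0.5mM EDTA, 1mM TCEP, 0.01% Tween-20, 0.1 mg/ml BSA.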
For test [2], the target named is DNA dC->dU-editing enzyme APOBEC-3G (Homo sapiens) (UniProt Q9HC16). As to the kind of experiment: qHTS for inhibitors of Vif-A3G interactions: Validation (AID 588379). Also: 0% is about no effect. The gist of the method:
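HeLa cells stably expressing Vif and A3G-eYFP, 700 cells/well, incubated overnight at 37 deg C, then exposed to compound overnight at 37 deg C. Inhibition of Vif-mediated degradation read as increased yellow fluorescence (Ex 488/Em 500-530) by laser-scanning cytometry.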
In general terms: Quantitative high-throughput screening tests each substance at several concentrations.

The target in test [3] is Estrogen receptor (Homo sapiens) (UniProt P03372). As to the kind of experiment: qHTS assay for small molecule antagonists of estrogen receptor alpha signaling (AID 588513; active = well fitted curve in the direction sought with a large enough effect in the signal ratio, with a control signal flat, not every such curve was filed as active; inconclusive = small, poorly fitted or top-dose-only effect, or effect the other way, or a change in a side signal; inactive = no such curve, though single readings can be large or run the other way; the % refers to the signal ratio; also: potency is read from the fitted curve at half-maximal effect). In short, it runs like this:
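Beta-lactamase reporter, antagonist mode, HEK 293 GripTite cells; 0.5nM E2 stimulus, 18 h, 37 C; CCF4 dye 2 h RT; fluorescence. IC50 and efficacy from Hill fits, normalized to E2 and DMSO.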

Test [4] has the same target. As to the kind of experiment: qHTS assay for small molecule agonists of estrogen receptor alpha signaling (AID 588514; calls by dose curve;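 also: 0% = vehicle only and 100% = reference agonist; nearly all actives have a fitted effect of over 70% in size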). The gist of the method: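 ER-alpha-UAS-bla GripTite HEK 293 cells in medium with 2% charcoal/dextran-treated FBS were treated with compound titrations at 37 C for 18 hrs; beta-lactamase reporter read by CCF4 fluorescence after 2 hrs at RT.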
In test [5] the target is Glucocorticoid receptor (Homo sapiens) (UniProt P04150). As to the kind of experiment: qHTS assay for small molecule antagonists of glucocorticoid receptor signaling (AID 588533; active = well fitted inhibition curve with a large enough effect in the signal ratio, with a control signal flat, not every such curve was filed as active; inconclusive = small, poorly fitted or top-dose-only effect, or effect the other way, or a change in a side signal; the % refers to the signal ratio;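 also: cells stimulated with 2 nM dexamethasone as agonist; % is scaled to controls: 0 for no effect and ±100 for the full control effect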). In short, it runs like this: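 Antagonist-mode qHTS: compound titrations added to GRE-bla HeLa cells, then dexamethasone 2 nM final; 18 h, 37 C. CCF4 FRET fluorescence normalized to dexamethasone and DMSO; IC50 from Hill fit.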

The target in test [6] is Bile acid receptor (Homo sapiens) (UniProt Q96RI1). As to the kind of experiment: qHTS assay for small molecule antagonists of farnesoid X receptor signaling (AID 588526; calls by dose curve; also: % is scaled to controls: 0 for no effect and ±100 for the full control effect). The gist of the method:
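Beta-lactamase reporter antagonist mode: HEK293T FXR-UAS-bla cells, titrated compound, CDCA stimulation, 16 h 37 C, CCF4 dye 2 h RT. Data normalized to CDCA 50 uM and DMSO; Hill-fit IC50.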

Test [7] in a line: qHTS assay for small molecule antagonists of peroxisome proliferator-activated receptor delta signaling (AID 588535; active = well fitted inhibition curve with a large enough effect in the signal ratio, with a control signal flat, not every such curve was filed as active; inconclusive = small, poorly fitted or top-dose-only effect, or effect the other way, or a change in a side signal; inactive = no such curve, though single readings can be large or run the other way; the % refers to the signal ratio;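 as to max response: cells co-treated with a PPAR-delta agonist as stimulator during compound exposure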). Conditions: HEK293T PPARd-UAS-bla, beta-lactamase FRET ratio, 18 h; 460 nm channel. In short, it runs like this: (§1)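 Cell-based beta-lactamase assay in antagonist mode: 4000 HEK293T PPAR-delta-UAS-bla cells per well, 5 hr preincubation then 18 hr compound incubation at 37 C. IC50 obtained by Hill equation fitting.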

The target in test [8] is Peroxisome proliferator-activated receptor delta (Homo sapiens) (UniProt Q03181). The test is described as above. In short, it runs like this:
as §1

Test [9] concerns the target Androgen receptor (Homo sapiens) (UniProt P10275). As to the kind of experiment: qHTS assay for small molecule agonists of androgen receptor signaling (AID 588515; active = well fitted curve in the direction sought with a large enough effect in the signal ratio, with a control signal flat; inconclusive = small, poorly fitted or top-dose-only effect, or effect the other way, or a change in a side signal; inactive = no such curve, though single readings can be large or run the other way; the % refers to the signal ratio; also: % is scaled to controls: 0 for no effect and ±100 for the full control effect). Conditions: AR-UAS-bla HEK293, beta-lactamase ratio, agonist 16 h; stronger effect = higher value. The gist of the method:
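EC50 and efficacy came from Hill fits of titrations (up to 92 uM) normalized to 30 nM R1881 as 100% and DMSO as 0%. Compound exposure was 16 h at 37 C on AR-UAS-bla HEK293 cells, with a 405/460/530 nm CCF4 fluorescence read.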

For test [10] the target is unchanged. As to the kind of experiment: qHTS assay for small molecule antagonists of androgen receptor signaling (AID 588516; active = well fitted curve in the direction sought with a large enough effect in the signal ratio, with a control signal flat, not every such curve was filed as active; inconclusive = small, poorly fitted or top-dose-only effect, or effect the other way, or a change in a side signal; inactive = no such curve, though single readings can be large or run the other way; the % refers to the signal ratio; also: % is scaled to controls: 0 for no effect and ±100 for the full control effect). From the text:
NIH Chemical Genomics Center [NCGC] U.S. Environmental Protection Agency [EPA] National Institutes of Environmental Health Sciences [NIEHS] National Toxicology Program [NTP] NCGC Assay Overview Androgen receptor (AR), located at chromosome Xq11-12, is an important member of nuclear hormone receptors. AR signaling plays a critical role in AR-dependent prostate cancer and other androgen related diseases. Considerable attention has been given in the past decades to the possibility of some of environmental chemicals which may contribute the endocrine disruption. Therefore, it is important to understand the effect of environmental chemicals in AR signaling pathway.
NCGC Assay Protocol Summary Using a beta-lactamase reporter-gene under control of the AR response element, a cell-based assay [GeneBLAzer AR-UAS-bla-GripTite assay developed by Invitrogen] was used to measure AR ligands signaling. AR-UAS-bla-GripTite HEK 293 cells were used with assay medium containing 10% dialyzed FBS, 0.1 mM NEAA and 1 mM sodium pyruvate. The assay was performed in clear bottom black Greiner 1536-well plates. Library compounds were measured for their ability to inhibit the reporter gene activity. […] The fluorescence intensity (405 nm excitation, 460/530 nm emission) was measured using an EnVision plate reader. […] Detection; Fluorescence; Envision plate reader

Chain of Estrogen receptor (Homo sapiens) (P03372 whole entry, looked up): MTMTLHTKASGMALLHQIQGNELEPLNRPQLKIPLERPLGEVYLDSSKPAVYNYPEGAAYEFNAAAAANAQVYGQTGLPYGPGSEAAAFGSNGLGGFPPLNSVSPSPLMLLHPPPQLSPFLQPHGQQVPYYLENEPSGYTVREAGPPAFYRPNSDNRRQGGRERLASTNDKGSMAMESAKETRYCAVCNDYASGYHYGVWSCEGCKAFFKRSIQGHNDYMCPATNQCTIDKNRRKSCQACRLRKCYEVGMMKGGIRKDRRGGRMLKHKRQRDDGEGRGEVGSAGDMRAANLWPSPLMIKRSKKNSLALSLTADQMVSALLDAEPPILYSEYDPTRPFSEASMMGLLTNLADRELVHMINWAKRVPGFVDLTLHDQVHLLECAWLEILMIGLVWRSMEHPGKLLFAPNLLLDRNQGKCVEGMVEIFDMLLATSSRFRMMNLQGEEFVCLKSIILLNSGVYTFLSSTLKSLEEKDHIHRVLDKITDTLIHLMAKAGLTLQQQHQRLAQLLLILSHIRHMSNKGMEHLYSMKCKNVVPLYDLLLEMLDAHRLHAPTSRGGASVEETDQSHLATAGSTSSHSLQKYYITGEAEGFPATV
Chain of Ubiquitin carboxyl-terminal hydrolase 1 (Homo sapiens) (O94782 whole entry, looked up): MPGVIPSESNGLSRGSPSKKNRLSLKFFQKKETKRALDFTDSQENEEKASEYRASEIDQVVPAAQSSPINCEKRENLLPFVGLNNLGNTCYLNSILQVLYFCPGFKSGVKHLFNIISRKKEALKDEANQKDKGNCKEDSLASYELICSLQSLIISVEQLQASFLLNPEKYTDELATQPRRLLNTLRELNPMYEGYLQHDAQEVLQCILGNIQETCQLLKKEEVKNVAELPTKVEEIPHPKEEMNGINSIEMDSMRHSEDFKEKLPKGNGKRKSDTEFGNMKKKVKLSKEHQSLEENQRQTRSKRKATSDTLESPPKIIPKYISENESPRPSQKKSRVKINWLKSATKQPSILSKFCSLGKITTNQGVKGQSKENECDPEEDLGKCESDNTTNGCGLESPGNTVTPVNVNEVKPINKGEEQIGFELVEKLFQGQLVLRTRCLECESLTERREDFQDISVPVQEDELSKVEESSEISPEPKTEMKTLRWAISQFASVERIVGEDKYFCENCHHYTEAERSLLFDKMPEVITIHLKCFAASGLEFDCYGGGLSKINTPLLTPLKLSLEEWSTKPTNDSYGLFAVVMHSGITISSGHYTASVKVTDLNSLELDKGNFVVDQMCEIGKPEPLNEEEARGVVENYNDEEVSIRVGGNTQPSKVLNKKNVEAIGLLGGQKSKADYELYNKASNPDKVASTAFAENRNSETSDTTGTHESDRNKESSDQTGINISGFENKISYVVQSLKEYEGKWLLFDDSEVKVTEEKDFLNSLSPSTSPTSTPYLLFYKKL
Chain of Bile acid receptor (Homo sapiens) (Q96RI1 whole entry, looked up): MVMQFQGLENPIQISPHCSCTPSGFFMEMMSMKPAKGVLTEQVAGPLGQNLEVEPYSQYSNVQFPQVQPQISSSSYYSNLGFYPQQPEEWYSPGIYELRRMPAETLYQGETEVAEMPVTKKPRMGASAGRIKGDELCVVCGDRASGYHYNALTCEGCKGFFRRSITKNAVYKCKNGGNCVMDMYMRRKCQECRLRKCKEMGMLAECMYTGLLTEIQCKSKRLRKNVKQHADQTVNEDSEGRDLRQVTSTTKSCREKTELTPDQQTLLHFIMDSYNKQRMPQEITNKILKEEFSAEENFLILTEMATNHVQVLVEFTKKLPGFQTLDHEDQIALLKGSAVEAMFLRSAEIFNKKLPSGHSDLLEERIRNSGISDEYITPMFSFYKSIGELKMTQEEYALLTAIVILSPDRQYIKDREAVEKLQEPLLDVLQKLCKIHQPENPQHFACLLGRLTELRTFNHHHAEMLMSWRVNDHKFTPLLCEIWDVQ
Chain of Peroxisome proliferator-activated receptor delta (Homo sapiens) (Q03181 whole entry, looked up): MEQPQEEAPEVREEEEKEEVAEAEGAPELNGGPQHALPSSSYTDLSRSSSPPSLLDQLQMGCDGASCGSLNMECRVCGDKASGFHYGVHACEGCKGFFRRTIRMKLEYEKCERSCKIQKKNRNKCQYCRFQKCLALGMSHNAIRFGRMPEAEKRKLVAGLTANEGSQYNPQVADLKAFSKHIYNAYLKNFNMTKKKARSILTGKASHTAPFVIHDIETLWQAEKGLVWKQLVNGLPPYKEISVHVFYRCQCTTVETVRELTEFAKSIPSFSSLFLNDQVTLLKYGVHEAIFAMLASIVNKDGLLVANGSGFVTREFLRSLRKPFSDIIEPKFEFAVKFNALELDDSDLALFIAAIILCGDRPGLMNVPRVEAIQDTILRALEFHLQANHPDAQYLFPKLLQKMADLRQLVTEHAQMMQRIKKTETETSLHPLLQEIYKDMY
Chain of DNA dC->dU-editing enzyme APOBEC-3G (Homo sapiens) (Q9HC16 whole entry, looked up): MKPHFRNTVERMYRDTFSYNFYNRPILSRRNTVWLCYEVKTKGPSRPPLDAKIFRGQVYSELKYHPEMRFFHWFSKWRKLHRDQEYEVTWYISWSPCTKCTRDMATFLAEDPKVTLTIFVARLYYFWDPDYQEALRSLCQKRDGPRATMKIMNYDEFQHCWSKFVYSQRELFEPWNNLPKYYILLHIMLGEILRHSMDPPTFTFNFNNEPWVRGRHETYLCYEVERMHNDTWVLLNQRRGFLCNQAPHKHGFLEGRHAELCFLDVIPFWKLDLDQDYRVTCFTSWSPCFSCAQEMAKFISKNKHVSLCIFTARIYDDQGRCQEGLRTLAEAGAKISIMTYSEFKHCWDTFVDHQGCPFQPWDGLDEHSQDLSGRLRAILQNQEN
Chain of Glucocorticoid receptor (Homo sapiens) (P04150 whole entry, looked up): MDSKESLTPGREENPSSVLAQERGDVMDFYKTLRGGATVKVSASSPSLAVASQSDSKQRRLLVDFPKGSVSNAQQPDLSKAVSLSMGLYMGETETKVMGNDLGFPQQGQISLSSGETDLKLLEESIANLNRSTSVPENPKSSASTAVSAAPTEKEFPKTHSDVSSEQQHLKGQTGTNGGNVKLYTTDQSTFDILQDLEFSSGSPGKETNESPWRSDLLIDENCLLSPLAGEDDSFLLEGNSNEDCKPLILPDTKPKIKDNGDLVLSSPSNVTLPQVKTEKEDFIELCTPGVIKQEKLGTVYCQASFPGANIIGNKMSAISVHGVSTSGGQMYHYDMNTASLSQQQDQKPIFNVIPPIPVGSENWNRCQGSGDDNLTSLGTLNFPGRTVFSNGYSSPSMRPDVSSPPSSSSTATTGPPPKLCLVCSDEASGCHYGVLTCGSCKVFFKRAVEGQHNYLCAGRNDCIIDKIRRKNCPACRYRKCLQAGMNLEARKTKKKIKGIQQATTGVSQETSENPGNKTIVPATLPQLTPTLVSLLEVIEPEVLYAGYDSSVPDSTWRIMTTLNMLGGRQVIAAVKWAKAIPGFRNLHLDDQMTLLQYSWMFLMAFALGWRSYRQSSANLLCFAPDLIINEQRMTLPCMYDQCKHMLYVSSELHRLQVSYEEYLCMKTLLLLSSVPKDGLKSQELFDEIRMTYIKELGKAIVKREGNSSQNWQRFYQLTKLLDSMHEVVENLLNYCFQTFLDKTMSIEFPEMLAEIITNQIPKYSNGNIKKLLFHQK
Chain of Androgen receptor (Homo sapiens) (P10275 whole entry, looked up): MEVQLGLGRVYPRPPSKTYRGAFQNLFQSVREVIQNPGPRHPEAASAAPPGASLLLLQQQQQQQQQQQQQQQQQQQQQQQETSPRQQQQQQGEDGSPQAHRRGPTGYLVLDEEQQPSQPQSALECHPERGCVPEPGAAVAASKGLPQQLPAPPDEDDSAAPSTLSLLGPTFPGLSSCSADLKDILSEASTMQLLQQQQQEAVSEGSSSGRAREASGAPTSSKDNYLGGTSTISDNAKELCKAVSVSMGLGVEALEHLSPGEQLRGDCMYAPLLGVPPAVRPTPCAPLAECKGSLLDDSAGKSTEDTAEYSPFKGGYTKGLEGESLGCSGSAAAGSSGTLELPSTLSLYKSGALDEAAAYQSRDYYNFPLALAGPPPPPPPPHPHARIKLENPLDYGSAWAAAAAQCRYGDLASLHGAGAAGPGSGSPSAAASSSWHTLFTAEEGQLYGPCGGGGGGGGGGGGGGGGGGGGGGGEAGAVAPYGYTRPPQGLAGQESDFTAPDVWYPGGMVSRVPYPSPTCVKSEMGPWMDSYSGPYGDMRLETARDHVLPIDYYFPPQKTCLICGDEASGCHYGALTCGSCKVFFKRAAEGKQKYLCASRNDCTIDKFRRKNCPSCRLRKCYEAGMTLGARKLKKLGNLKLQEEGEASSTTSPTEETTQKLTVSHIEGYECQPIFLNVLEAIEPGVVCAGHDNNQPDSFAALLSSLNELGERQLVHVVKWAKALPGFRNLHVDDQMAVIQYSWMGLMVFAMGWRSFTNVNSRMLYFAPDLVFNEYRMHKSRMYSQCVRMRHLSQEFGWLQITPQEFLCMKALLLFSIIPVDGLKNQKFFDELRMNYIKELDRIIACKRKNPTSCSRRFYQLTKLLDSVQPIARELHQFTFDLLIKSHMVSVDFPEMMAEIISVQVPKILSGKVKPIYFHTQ

As to `CC[C@H](NC(C)C)[C@H](O)c1ccc(O)c2[nH]c(=O)ccc12`, the Potency entry in [1] is “inactive”. In test [2], the call was inactive.

As for `OC(Cn1cncn1)(Cn1cncn1)c1ccc(F)cc1F`, the Potency result in [1] and in test [3] was “inactive” in each case. Also, the compound was classed as inactive in [4] and in test [5].

As to `Cc1noc(NS(=O)(=O)c2ccc(N)cc2)c1C`, the Potency entry in [1] and in test [3] was “inactive” in each case. Moreover, the compound was classed as inactive in test [2], in test [4], in [6] and in test [8]. Also, in test [7], the max response was 23.8% and 11.7%.

`C[C@]12C=CC(=O)C=C1CC[C@@H]1[C@@H]2C(=O)C[C@@]2(C)[C@H]1CC[C@]2(O)C(=O)CO`: the Potency entry in [1] and in [3] was “inactive” in each case. The compound was called inactive in test [4].

With `COc1cc2c(Nc3ccc(Br)cc3F)ncnc2cc1OCC1CCN(C)CC1`, the Potency entry in test [1] is “inactive”.

For `Cc1nnc(NS(=O)(=O)c2ccc(N)cc2)s1`, the Potency entry in [1] and in test [3] was “inactive” throughout. Besides, the outcome in test [4] and in test [10] was inactive. Besides, the activation in test [9] was -1.65% (inactive).

`COc1ccc2cc3[n+](cc2c1OC)CCc1cc2c(cc1-3)OCO2`: the Potency entry in test [1] and in test [3] was “inactive” each time.

For the compound `O=c1oc2c(O)c(O)cc3c(=O)oc4c(O)c(O)cc1c4c23`, in test [2], the compound was classed as inactive.

For the compound `Cc1ccnc2c1NC(=O)c1cccnc1N2C1CC1`, the Potency entry in test [1] was “inactive”. Moreover, the outcome in test [6], in test [5] and in [8] was inactive. In addition, in [7], the max response is 14.9%.

Take `CN(C)c1ccc(C(=C2C=CC(=[N+](C)C)C=C2)c2ccc(N(C)C)cc2)cc1`: the Potency in [1] was 20 µM (active) and 22.4 µM (active); in test [3], 28.2 µM [inconclusive] (active).

Turning to `S=P(N1CC1)(N1CC1)N1CC1`, the Potency entry in test [1] and in [3] was “inactive” throughout. In addition, the result in test [6], in test [5] and in [8] was inactive. For the same compound, the max response in test [7] turned out to be 6.13%.
